Assay outcomes (PubChem BioAssay)
This excerpt belongs to a sample that is enriched for hits.
RMI FANCM FP – RMI-FANCM interaction inhibition; Fluorescence polarization, RMI core complex with F-MM2 peptide; active compounds read low; AID 1159607; FP signal (polarization) at 33 µM; 0.58% of 70,000 active; in the data active = FP signal below about 40
* marks the source's active call; other numbers are inactive results; ! = repeats disagree.

SMILES	RMI FANCM FP
CC(C(=O)O)N1C(=O)/C(=C/C=C/c2ccco2)SC1=S (configuration not stated)	82
CN1C(=O)c2cccc(NC(=O)c3c(F)cccc3Cl)c2C1=O	69
COc1cccc2c1C(=O)c1c(O)c3c(c(O)c1C2=O)C[C@@](O)(C(=O)CO)C[C@@H]3O[C@H]1C[C@H](N)[C@@H](O)[C@H](C)O1	-10*
COc1ccc(-c2c(C#N)c(N)nc3c2CN(C)CC3)c(OC)c1OC	-4*
O=C1c2cccc(O)c2C(=O)c2c(O)cccc21	27*
C/C(=N/OC(=O)c1ccc(C)cc1)c1csc2ccccc12	59
CCOc1ccccc1N1C(=O)CNC1=S	55
CSC(=NC(C)(C)C)N/N=C\c1cc(Cl)cc(Cl)c1O	70
COc1cccc(CNC(=O)c2cc(-c3cccs3)nc3c2c(C)nn3C2CCS(=O)(=O)C2)c1 (configuration not stated)	108
O=c1oc2ccccc2cc1-c1nc(-c2ccc(Oc3ccc(C(F)(F)F)cc3[N+](=O)[O-])cc2)no1	55
Cc1ccc(N=C2C=C(SC#N)C(=O)C(SC#N)=C2)cc1	-16*
O=C(CCn1cnc2c([nH]c3ccc(F)cc32)c1=O)N1CCN(c2ncccn2)CC1	61
O=C(NCc1ccc2c(c1)OCO2)Nc1csc2ccccc12	73
O=C(CSC1CN(C(c2ccccc2)c2ccccc2)C1)N/N=C/c1ccc(Cl)cc1Cl	59
O=C(Cc1ccc(F)cc1)Nc1nc(-c2nc3ccccc3s2)cs1	55
Cc1ccc(CCC(=O)NNC(=O)CCc2ccc(C)o2)o1	57
Cc1noc(C)c1C(=O)O/N=C(/N)Cc1ccc(-c2csnn2)cc1	54
O=C(Nc1cccc(-c2nc3ccccc3[nH]2)c1)c1ccc(Cl)cc1	97
CCOc1ccc2nc(NC(=O)c3cc([N+](=O)[O-])ccc3Cl)sc2c1	64
O=C(/C=C/c1ccc(-c2cccc(Br)c2)o1)c1ccco1	77
CO/N=C(/C(=O)NC1C(=O)N2C(C(=O)O)=C(COC(C)=O)CSC12)c1csc(N)n1 (configuration not stated)	59
Cn1cccc1C(CNC(=O)COc1ccc(Cl)cc1)N1CCc2ccccc2C1 (configuration not stated)	61
Cn1c(=O)c2cc(C(=O)Nc3ccc(C(F)(F)F)cc3)sc2n(C)c1=O	64
COC(=O)C1=C(C)NC(C)=C(C(=O)OCC(C)C)C1c1ccccc1[N+](=O)[O-] (configuration not stated)	21*!
CCOC(=O)c1c(C)oc2c1c1c(c3ccccc32)OCN(C2CCCCC2)C1	31*
SMILES	RMI FANCM FP
N#Cc1c(-c2cccnc2)c2c([nH]c1=O)-c1ccccc1SC2	33*
O=C(/C=C/c1ccco1)c1c(-c2ccccc2)c2cc(Cl)ccc2[nH]c1=O	0*
C/C(=N\NC(=O)CCCC(=O)O)c1c(-c2ccccc2)c2cc(Cl)ccc2[nH]c1=O	60
Cc1ccccc1NC(=O)c1cnc2sccn2c1=O	62
N=c1c2cnn(-c3ccccc3)c2ncn1/N=C\c1ccc([N+](=O)[O-])cc1	39*
COc1ccc(Cc2nc3ccccc3[nH]2)cc1	62
COC(=O)c1ccccc1NS(=O)(=O)c1cc(S(=O)(=O)Nc2ccccc2C(=O)OC)c2cccc3c2c1NC3=O	30*
CN(C)S(=O)(=O)c1ccc2c(c1)/C(=C\CCN1CCNCC1)c1ccccc1S2	80
COc1cc(C)c(C)cc1S(=O)(=O)Nc1ccc2c(c1)N(C(=O)C1CCCO1)CC2 (configuration not stated)	64
CCCN1CCCc2cc(CCNC(=O)Cc3ccc(F)cc3)ccc21	28*
COC(=C(C#N)C#N)c1c(-c2ccccc2Cl)noc1C	56
COc1cccc(C(=O)NCC(c2ccc(N(C)C)cc2)N2CCN(C)CC2)c1OC (configuration not stated)	58
O=C(CN1CCOCC1)Nc1ncc(Cc2c(Cl)cccc2Cl)s1	59
O=S(=O)(NCC1CCN(Cc2cccs2)CC1)c1ccc(Cl)cc1	73
O=C(Nc1nc(-c2ccc(Br)cc2)cs1)c1ccc(Oc2ccc(C(=O)Nc3nc(-c4ccc(Br)cc4)cs3)cc2)cc1	58
O=S(=O)(Nc1nc(SCc2ccc(Cl)cc2)n[nH]1)c1cccc2nonc12	63
COc1ccccc1-c1ccc(N2CCN(C(=O)NC3CCCCC3)CC2)nn1	68
Nc1ccccc1C(=O)NCc1ccccn1	58
COCCN1CCCc2ccc(NS(=O)(=O)c3cccc(C)c3)cc21	61
COc1ccc(-c2c3c(nc4sc(C(=O)c5ccc6c(c5)OCCO6)c(N)c24)CC(C)(C)CC3=O)cc1	-6*
CCOc1cccc2cc(-c3csc(NC(=O)c4ccc(S(=O)(=O)N5CCCc6ccccc65)cc4)n3)oc12	54
COc1ccc(S(=O)(=O)NCc2ccsc2)cc1	65
Cc1nc(-n2nc(-c3ccco3)cc2NC(=O)c2ccc(Br)o2)[nH]c(=O)c1C	39*
COc1ccc(O)c(C=NCCc2ccccc2)c1	50
N#Cc1c(=O)[nH]c(O)c2c(=N)oc3ccc(Cl)cc3c12	10*
SMILES	RMI FANCM FP
Cc1[nH]c2ccccc2c1C(c1ccc(OC(F)F)cc1)c1c(C)[nH]c2ccccc12	36
O=C1N=C(N2CCN(c3ccccc3F)CC2)S/C1=C\c1cccnc1	66
N#C/C(=C\c1ccc(O)c(O)c1)C(=O)c1ccc(O)c(O)c1	93
COC(=O)c1ccccc1NS(=O)(=O)c1cccc2cccnc12	61
NC(=O)Cc1csc(Nc2cccc(C(F)(F)F)c2)n1	29*
O=c1[nH]c(O)c(N=Nc2c(Br)cc(Cl)cc2Br)c(=O)[nH]1	51
O=C(NCc1ccc2[nH]c3c(c2c1)CCCC3)c1ccc(C(F)(F)F)cc1	43
CCOC(=O)c1sc(NC(=O)c2cc(=O)c3ccccc3o2)cc1C	62
COc1ccc(S(=O)(=O)N2CCN(c3ccc4nncn4n3)CC2)cc1OC	70
COc1cccc2sc(Nc3nc4c(F)cc(F)cc4s3)nc12	28*
CC1(C)COc2ccc(N)cc2NC1=O	37*
COc1cn(CC(=O)Nc2cccc3ccccc23)c(CN2CCN(c3ccc(F)cc3)CC2)cc1=O	35*
CCOC(CNC(=O)C(=O)Nc1cccc(F)c1)OCC	55
CC1(C)CC2C1CCC1(C)OC1CCC2(C)O (configuration not stated)	67
O=C(CCC(=O)OCC(=O)c1ccccc1)Nc1ccc2ccccc2c1	55
O=C(O)c1cccc2cccc(C(=O)O)c12	53
Cn1nccc1C(=O)Nc1ccccc1S(C)(=O)=O	70
CCc1c2c(nc3sc(C(=O)Nc4ccc(-c5nc6ccccc6s5)cc4)c(N)c13)CC(C)(C)CC2=O	96
CCOC(=O)C1=C(C)Nc2nc(SC)nn2C1c1ccc(C(F)(F)F)cc1 (configuration not stated)	66
CC(=O)[C@]1(O)Cc2c(O)c3c(c(O)c2[C@@H](O[C@H]2C[C@H](N)[C@H](O)[C@H](C)O2)C1)C(=O)c1ccccc1C3=O	-37
COc1ccccc1C(=O)N=S1CCN(S(=O)(=O)c2ccc(Cl)cc2)CC1	55
O=C(CSc1nc2ccccc2o1)N1CCOCC1	72
